# Data as given in PubChem BioAssay (NCATS).
# Inconclusive results are not listed. A call without a number means that no potency is given here. Calls of active or inactive are those of the source. The call rests on the fitted dose curve; in most records, active means well fitted inhibition curve with a large enough effect; inconclusive means small, poorly fitted or top-dose-only effect; inactive means no such curve, though single readings can be large or run the other way.
# Target: Retinaldehyde dehydrogenase 3 (Homo sapiens) (UniProt P47895)
# Experiment: qHTS for Inhibitors of the Aldehyde Dehydrogenase Family (ALDH1A3) Primary screen (AID 2061315)
# Conditions: ALDH inhibition qHTS; series mostly up to 56 µM
row,SMILES,Potency
1,COc1cc(O)c(C(CC(=O)N2C[C@H](C)C[C@H](C)C2)c2ccc3c(c2)OCO3)c(OC)c1 (stereo partly specified),inactive
2,Cc1cc(NS(=O)(=O)c2ccc(Nc3nc(-c4ccc(C)c(C)c4)cs3)cc2)no1,inactive
3,COc1cccc(S(=O)(=O)NC2CCN(C#N)C2)c1 (stereo unspecified),inactive
4,CC(=O)Nc1cccc(OCc2cccc(C3Nc4ccccc4C(=O)N3Cc3ccco3)c2)c1 (stereo unspecified),inactive
5,N#CNC(=O)c1ccc(-n2cccc2/C=C2\NC(=O)N(CC(=O)Nc3ccc(F)cc3)C2=O)cc1,inactive
6,O=C1Cc2cc(S(=O)(=O)N3CCN(c4ccc(Cl)cc4)CC3)ccc2N1,inactive
7,Cc1ccc2nc3sc(C(=O)NC4CCC(O)CC4)cc3cc2c1 (stereo unspecified),inactive
8,Cc1ccc(S(=O)(=O)Nc2cnccc2C(=O)Nc2nc(-c3ccco3)cs2)cc1,inactive
9,CN1CCN(C(=O)c2cccc(-c3ccc(CNc4ccc(N5CCN(C(=O)OC(C)(C)C)CC5)cc4)o3)c2)CC1,inactive
10,Cc1ccsc1CN(C)c1ncnc2ccc(-c3oc(-c4ccccc4)nc3C)cc12,inactive
11,Cc1ccc(CNc2ncnc3ccc(-c4ccc([C@@H](C)O)o4)cc23)o1,inactive
12,Cc1ccc(CNc2ncnc3ccc(-c4oc(-c5ccccc5)nc4C)cc23)o1,inactive
13,Nc1cc(S(=O)(=O)N2CCN(S(=O)(=O)c3ccc4c(c3)OCCO4)CC2)ccn1,inactive

# Target: Aldehyde dehydrogenase 1A1 (Homo sapiens) (UniProt P00352)
# Experiment: qHTS for Inhibitors of the Aldehyde Dehydrogenase Family (ALDH1A1) Confirmatory screens (AID 2061316); further: nearly all actives have a fitted effect of over 65% in size; further: potency means the concentration at half of the fitted maximal effect
# Conditions: ALDH inhibition qHTS; series mostly up to 47.3 µM
row,SMILES,Potency
1,CC(=O)c1c(C)n(-c2ccc(Cl)cc2)c2ccc(OC(=O)COc3ccccc3)cc12,inactive
2,COc1ccc(Cl)cc1C(=O)NCc1nnc2cc(-c3nc(C)no3)ccn12,inactive
3,CCOC(=O)c1c(C)n(-c2ccccc2)c2ccc(OC(=O)c3ccccc3)cc12,inactive
4,COc1ccc(-n2c(C)c(C(C)=O)c3cc(OC(=O)c4ccc(C)cc4)ccc32)cc1,inactive
5,Cn1sc(=O)n(Cc2ccccc2)c1=O,0.283 µM (active)
6,Cc1ccc(-c2ccccc2C=O)c(C)c1,inactive
7,Cc1ccc(C(=O)NCC(c2ccc3c(c2)OCO3)N2CCN(c3ccc(F)cc3)CC2)cc1 (stereo unspecified),inactive
8,COc1cccc(S(=O)(=O)NC2CCN(C#N)C2)c1 (stereo unspecified),inactive
9,CN(C)c1ccc(-c2csc(N3CCC(C(N)=O)CC3)n2)cc1,8.96 µM (active)
10,CC(=O)N1CCN(c2ccc(NCc3ccc(Br)o3)cc2)CC1,10.1 µM (active)
11,CC(=O)Nc1cccc(OCc2cccc(C3Nc4ccccc4C(=O)N3Cc3ccco3)c2)c1 (stereo unspecified),7.12 µM (active)
12,Cc1ccc(-c2cccc(C=O)c2)c(C)c1,inactive
13,O=C(CCC1CCCN(S(=O)(=O)c2ccccc2F)C1)NCCCN1CCOCC1 (stereo unspecified),inactive
14,N#CNC(=O)c1ccc(-n2cccc2/C=C2\NC(=O)N(CC(=O)Nc3ccc(F)cc3)C2=O)cc1,inactive
15,CC(=O)N1CCN(c2ccc(NCc3ccco3)cc2)CC1,7.98 µM (active)
16,Cc1cccc(C(=O)NCc2nnc3cc(-c4nc(C)no4)ccn23)c1,inactive
17,O=C(NCC(=O)N1CCN(Cc2ccccc2)CC1)c1cccc(-c2ccsc2)c1,inactive

row,SMILES,Potency
1,Cc1ccc2nc3sc(C(=O)NC4CCC(O)CC4)cc3cc2c1 (stereo unspecified),12.7 µM (active)
2,CC(=O)c1c(C)n(-c2ccc(C)cc2)c2ccc(OC(=O)COc3ccccc3)cc12,inactive
3,COc1ccc(-n2c(C)c(C(C)=O)c3cc(OC(=O)COc4ccccc4)ccc32)cc1,inactive
4,Cc1ccc(S(=O)(=O)Nc2cnccc2C(=O)Nc2nc(-c3ccco3)cs2)cc1,0.798 µM (active)
5,COc1ccc2c(c1)c(C(=O)CN(C)C)c(C)n2C,inactive
6,COc1ccc(-c2nc3ccccc3c(=O)n2Cc2ccccc2)cc1CNc1ccc(NC(C)=O)cc1,11.3 µM (active)
7,Oc1cc2c(cc1CN1CCN(c3ncccn3)CC1)OCO2,5.65 µM (active)
8,Cc1ccc(CNc2ncnc3ccc(-c4ccc([C@@H](C)O)o4)cc23)o1,11.3 µM (active)
9,Cc1cc(C)cc(-c2ccccc2C=O)c1,inactive
10,COc1cccc(-c2cccc(C(=O)N3CCN(C(=O)c4ccc(C)cc4)CC3)c2)c1,8.14 µM (active)
11,CC(=O)c1c(C)n(-c2cccc(C)c2)c2ccc(OC(=O)COc3ccccc3)cc12,inactive
12,CCN(CC)CC(=O)c1c(C)n(C)c2ccc(OC)cc12,inactive
13,O=C(Cc1ccc(F)cc1)Nc1cccc(-c2nc3cccnc3s2)c1,inactive
14,COc1ccc(-c2nc(CCNC(=O)c3c(F)cccc3Cl)cs2)cc1,inactive
15,O=C(Nc1ncc(Cc2ccc(C(F)(F)F)cc2)s1)c1ccc(-c2ccccc2[N+](=O)[O-])o1,6.34 µM (active)
16,CC(=O)c1c(C)n(-c2cccc(Cl)c2)c2ccc(OC(=O)c3ccccc3)cc12,inactive
